This note sets out measurements from PubChem BioAssay (Tox21).

SMILES strings stand for the structures. Records with an inconclusive call do not appear. Values without a mark were called inactive. The source made the active and inactive calls. Unless noted, calls follow the shape of the dose curve; as a rule, active = well fitted curve in the direction sought with a large enough effect in the repeat runs; inconclusive = weak or mixed curves; inactive = no such curve, though single readings can be large; an effect the other way counts as inactive or inconclusive.

Assay [1] can be described thus: qHTS assay to identify small molecule agonists of the NFkB signaling pathway (AID 1159509; active = well fitted curve in the direction sought with a large enough effect in the signal ratio in the repeat runs, not every such curve was filed as active; the % refers to the signal ratio; also: % is scaled to controls: 0 for no effect and ±100 for the full control effect). A digest of the protocol:
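After overnight attachment, reporter cells received test compounds, DMSO or positive controls and were incubated 5 hr at 37 C. FRET substrate was then added for 1.5 hr at room temperature before dual-emission fluorescence reading.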
(Quantitative high-throughput screening tests each substance at several concentrations.)

A short description of assay [2]: qHTS assay to identify small molecule agonists of the NFkB signaling pathway - cell viability counter screen (AID 1159515; calls by dose curve; also: % is scaled to controls: 0 for no effect and ±100 for the full control effect; nearly all actives have a fitted effect of over 55% in size). A digest of the protocol: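 Multiplexed viability readout: after the 5 hr compound exposure and 1.5 hr FRET substrate step, CellTiter-Glo reagent went into the same NFkB-bla ME-180 wells; ATP luminescence was measured after 30 min at room temperature.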

The nature of assay [3]: qHTS assay to identify small molecule antagonists of the retinoid-related orphan receptor gamma (ROR-gamma) signaling pathway - cell viability counter screen (AID 1159520). Also: nearly all actives have a fitted effect of over 50% in size. Also: potency is read from the fitted curve at half-maximal effect. A digest of the protocol: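 Tet-on ROR gamma CHO cells (1,000/well) were plated 4 hr, given compounds in DMSO for 2 hr at 37 C, then induced with 1 uM final doxycycline for 16 hr. Viability was read as ATP by CellTiter-Glo luminescence after 30 min.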

The target in assay [4] is Nuclear receptor ROR-gamma (Homo sapiens) (UniProt P51449). Briefly: qHTS assay to identify small molecule antagonists of the retinoid-related orphan receptor gamma (ROR-gamma) signaling pathway (AID 1159521; also: nearly all actives have a fitted effect of over 50% in size; also: potency is read from the fitted curve at half-maximal effect). A digest of the protocol:
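CHO cells expressing RORγ under a TET-on promoter, luciferase under RORE control. Dox 1 uM final, 16 h; compounds added 2 h prior. Luminescence decrease measured.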

Assay [5] in a line: qHTS assay to identify small molecule agonists of the AP-1 signaling pathway - cell viability counter screen (AID 1159525; calls by dose curve; also: nearly all actives have a fitted effect of over 55% in size). A digest of the protocol:
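ME-180 AP-1-bla, 2500 cells/well, Opti-MEM + 0.5% dialyzed FBS; overnight 37 °C; cpd 15-pt titration, 5 h 37 °C; CellTiter-Glo 30 min RT; luminescence read; normalised to TOAB and DMSO controls.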

Assay [6] can be described thus: qHTS assay to identify small molecule agonists of the AP-1 signaling pathway (AID 1159526; calls by dose curve; also: % is scaled to controls: 0 for no effect and ±100 for the full control effect).
For assay [7], the target named is Retinoic acid receptor RXR-alpha (Homo sapiens) (UniProt P19793). Briefly: qHTS assay to identify small molecule agonists of the RXR signaling pathway (AID 1159527; calls by dose curve; also: nearly all actives have a fitted effect of over 35% in size; also: potency is read from the fitted curve at half-maximal effect). In a few lines: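 Beta-lactamase reporter assay, agonist format. Engineered HEK 293T line, charcoal-stripped FBS at 2%, overnight (16 hr) exposure, fluorescence at 460 and 530 nm after 405 nm excitation.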
Retinoic acid receptor RXR-alpha (Homo sapiens), sequence (P19793 whole entry, looked up): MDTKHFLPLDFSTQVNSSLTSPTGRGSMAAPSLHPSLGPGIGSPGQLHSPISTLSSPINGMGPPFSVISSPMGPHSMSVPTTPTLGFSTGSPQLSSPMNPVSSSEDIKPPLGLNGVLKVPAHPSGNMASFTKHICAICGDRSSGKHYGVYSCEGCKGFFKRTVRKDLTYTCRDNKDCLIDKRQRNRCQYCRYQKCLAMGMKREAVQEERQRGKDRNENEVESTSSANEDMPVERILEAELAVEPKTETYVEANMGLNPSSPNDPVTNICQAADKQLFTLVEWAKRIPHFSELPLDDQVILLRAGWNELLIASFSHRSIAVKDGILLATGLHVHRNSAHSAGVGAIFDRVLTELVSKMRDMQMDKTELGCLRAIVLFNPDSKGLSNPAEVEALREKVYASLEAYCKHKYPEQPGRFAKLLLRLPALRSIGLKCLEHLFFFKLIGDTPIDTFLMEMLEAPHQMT

Assay [8] can be described thus: qHTS assay to identify small molecule agonists of the RXR signaling pathway - cell viability counter screen (AID 1159529).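 Also: HEK 293T cells carrying an RXR-alpha UAS beta-lactamase reporter; % is scaled to controls: 0 for no effect and ±100 for the full control effect; nearly all actives have a fitted effect of over 50% in size.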 In a few lines:
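Same-well viability check after the LiveBLAzer FRET read: CellTiter-Glo added, luminescence measured after 30 min at room temperature. Reporter HEK 293T cells had been treated with compounds for 16 hr following a 5 hr preincubation.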

Assay [9] in a line: qHTS assay to identify small molecule antagonists of the retinoid acid receptor (RAR) signaling pathway - cell viability counter screen (AID 1159551). Also: % is scaled to controls: 0 for no effect and ±100 for the full control effect; nearly all actives have a fitted effect of over 35% in size. A digest of the protocol:
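Cytotoxicity counter screen in C3RL4 cells: 6 h compound exposure with 1 uM retinol (final), viability from cellular ATP by luminescence.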

Assay [10] in a line: qHTS assay to identify small molecule agonists of the endoplasmic reticulum stress response signaling pathway - cell viability counter screen (AID 1159517; calls by dose curve;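 also: HeLa cells carrying an ER stress response element beta-lactamase reporter; % is scaled to controls: 0 for no effect and ±100 for the full control effect; nearly all actives have a fitted effect of over 50% in size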). In a few lines:
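Luminescence readout: CellTiter-Glo, 30 min RT, same wells as the ESRE-bla reporter read. HeLa ESRE-bla, 1,500 cells/well, o/n 37 C; cpd 5 hr 37 C/5% CO2.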

Assay [11] can be described thus: qHTS assay to identify small molecule antagonists of the retinoic acid receptor (RAR) signaling pathway (AID 1159552). A digest of the protocol: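 Readout: luciferase luminescence, 30 min post-reagent at RT. Setup: C3RL4 RARE reporter cells, compounds plus retinol 1 uM final, 6 hr incubation at 37 C and 5% CO2.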
Assay [12] can be described thus: qHTS assay to identify small molecule agonists of the retinoic acid receptor (RAR) signaling pathway (AID 1159553). Also: % is scaled to controls: 0 for no effect and ±100 for the full control effect. The note with it: C3RL4 RARE luciferase reporter, agonist, 6 h; activation: at 73.3 µM (top of the series). A digest of the protocol:
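Agonist activity was scored in C3RL4 cells bearing a retinoic acid response element luciferase construct. Cells were treated with compounds for 6 hr at 37 C, and luciferase signal was measured as luminescence.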

Assay [13] is described as follows: qHTS assay to identify small molecule antagonists of the estrogen related receptor (ERR) signaling pathway - cell viability counter screen (AID 1224818).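 Also: viability measured after 17.5 h of compound exposure; % is scaled to controls: 0 for no effect and ±100 for the full control effect.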 A digest of the protocol:
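Cells carrying the ERR pathway reporter were seeded and incubated for 6 hours before compound addition. After a 17.5-hour exposure at 37 C, live-cell protease activity was measured by CellTiter-Fluor fluorescence following 30 minutes of incubation.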

Assay [14] in a line: qHTS assay to identify small molecule antagonists of the estrogen related receptor (ERR) signaling pathway (AID 1224819). In a few lines:
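Compounds dissolved in DMSO were pin-transferred onto ERR cells that had been plated 6 h earlier, and cells were then incubated 18 h at 37 C; signal was luciferase luminescence via One-Glo.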

Assay [15] can be described thus: qHTS assay to identify small molecule agonists of the estrogen related receptor (ERR) signaling pathway (AID 1224820). Also: % is scaled to controls: 0 for no effect and ±100 for the full control effect. In a few lines: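 Quantitative HTS of the LOPAC library used NTP ERR reporter cells treated 18 h at 37 C. Signal is luminescence after One-Glo addition and a 30 min room-temperature incubation.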
Assay [16] relates to estrogen-related receptor alpha (ERRalpha) with PGC-1alpha coactivator, human. Description: qHTS assay to identify small molecule antagonists of the estrogen related receptor signaling pathway with the pleiotropic PPARgamma coactivator (PGC) (AID 1224821; calls by dose curve). In a few lines: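 Quantitative HTS for antagonism: PGC/ERR cells received compounds after 6 h attachment and were incubated 18 h at 37 C, with luminescence (One-Glo) as the endpoint.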

Assay [17] can be described thus: qHTS assay to identify small molecule antagonists of the estrogen related receptor signaling pathway with the pleiotropic PPARgamma coactivator (PGC) cell viability counter screen (AID 1224822; also: % is scaled to controls: 0 for no effect and ±100 for the full control effect). In a few lines: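 Seed PGC/ERR cells (2,000/well); incubate 6 h at 37 C/5% CO2; pin-transfer compounds in DMSO; incubate 17.5 h at 37 C; add CellTiter-Fluor; after 30 min read fluorescence.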

Assay [18] is described as follows: qHTS assay to identify small molecule agonists of the estrogen related receptor signaling pathway with the pleiotropic PPARgamma coactivator (PGC) (AID 1224823). Also: % is scaled to controls: 0 for no effect and ±100 for the full control effect. In a few lines:
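Cell-based luciferase assay in the NTP-supplied PGC/ERR line, 2,000 cells/well; 18 h compound exposure at 37 C, luminescence after One-Glo.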

A short description of assay [19]: qHTS assay to identify small molecule antagonists of the vitamin D receptor (VDR) signaling pathway - cell viability counter screen (AID 743225). A digest of the protocol:
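Luminescent cell viability (CellTiter-Glo) in VDR-bla HEK 293T cells after 16 h compound exposure at 37C in the presence of 3 nM final 1-alpha,25-dihydroxy vitamin D3.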

`CCCCCCCCOc1ccc(C(=O)O)cc1`: the Potency entry in assay [1], in assay [2], in assay [3], in assay [4], in assay [5] and in assay [6] was “inactive” in each case. Also, the Potency result in [8] and in assay [9] was “inactive” throughout. Also, the Potency in [7] is 19.3 µM (active).
For `Oc1cccc(O)c1O`, the Potency result in [1], in assay [2], in [10], in assay [4], in assay [5] and in assay [11] was “inactive” throughout. Also, in assay [12], the activation is 3.27% (active).
Consider `C=C(C)C(=O)OCCOCCOC(=O)C(=C)C`, for which the Potency entry in assay [1], in assay [2], in assay [10], in assay [5], in assay [6] and in assay [8] was “inactive” each time. The Potency result in [9] was “inactive”.
Regarding `CN1C(=O)c2ccccc2C1=O`, the Potency result in [1], in [2], in assay [3], in [4], in assay [6] and in assay [8] was “inactive” throughout. The Potency result in assay [9], in [11] and in assay [12] was “inactive” each time. Also, the compound was called inactive in [13], in assay [14], in assay [15], in assay [16], in assay [17] and in [18].
In the case of `CC=C(Cl)Cl`, the Potency entry in [19], in assay [1], in assay [2], in assay [3], in assay [4] and in assay [5] was “inactive” in each case. Also, the Potency entry in [6], in [7], in [8], in assay [9] and in assay [11] was “inactive” throughout.
`CCOC(=O)c1ccccc1C(=C1C=C(Br)C(=O)C(Br)=C1)c1cc(Br)c(O)c(Br)c1`: the Potency result in assay [19], in assay [1], in assay [2], in assay [5], in assay [8] and in assay [9] was “inactive” in each case. In addition, the Potency entry in [11] and in [12] was “inactive” each time. In addition, the Potency in [3] was 51.3 µM (active); in [4], 22.9 µM (active).
As for `C[C@H]1c2cccc(O)c2C(O)=C2C(=O)[C@]3(O)C(O)=C(C(N)=O)C(=O)[C@@H](N(C)C)[C@@H]3[C@@H](O)[C@@H]21`, the Potency entry in assay [19], in assay [1], in assay [2], in [10], in assay [5] and in [8] was “inactive” each time. Besides, the Potency result in [9] is “inactive”. The Potency in assay [4] was 29.8 µM (active). In addition, the call in assay [13], in assay [15], in [17] and in assay [18] was inactive.
In the case of `CCOC(=O)c1ccc(OCCN2C[C@H](O)[C@@H](O)[C@H](O)[C@H]2CO)cc1`, the Potency result in assay [1], in assay [2], in assay [3], in assay [4], in [5] and in [6] was “inactive” each time. Also, the Potency result in [7], in assay [8] and in [9] was “inactive” throughout.
For `Cc1ccccc1S`, the Potency entry in assay [19], in assay [1], in assay [2], in assay [3], in [4] and in assay [5] was “inactive” in each case. Moreover, the Potency result in [6], in assay [8] and in assay [9] was “inactive” in each case.
Take `CCC1NC(=O)c2cc(S(N)(=O)=O)c(Cl)cc2N1` (stereo unspecified): the Potency entry in assay [19], in assay [1], in assay [2], in assay [3], in assay [4] and in assay [5] was “inactive” each time. The Potency entry in [6], in [7], in [8] and in [9] was “inactive” each time.
For `CCOC(=O)C1=C(C)NC(C)=C(C(=O)OC)C1c1cccc(Cl)c1Cl` (stereo unspecified), the Potency result in assay [1], in [2], in assay [10], in assay [4], in assay [6] and in assay [7] was “inactive” throughout. Moreover, the Potency entry in assay [9] and in [12] was “inactive” each time. Further, the compound was classed as inactive in assay [13], in assay [15], in [16] and in assay [18].
